# Reference: PubChem BioAssay AID2284334 (EPA ToxCast)
# Results filed as inconclusive are left out. Activity calls are given as the source filed them. The calls were made as follows: active = hit-call score of the fitted dose curve at least 0.9, where 1 is the maximum; inconclusive = response in the unintended direction; inactive = score below 0.9.
# Target: human Peroxisome Proliferator-activated Receptor alpha (PPARa), PPARA (gene 5465) (UniProt Q07869)
# Assay: ATG_hPPARa_EcoTox2: Attagene TRANS-FACTORIAL EcoTox-2 HepG2 Assay for human Peroxisome Proliferator-activated Receptor alpha (PPARa)
# Protocol: ATG_EcoTox2 is a cell-based, multiplexed assay created by modifying the existing Attagene TRANS-FACTORIAL system to include a panel of nuclear receptors from some or all the following species: human (Homo sapiens), african clawed frog (Xenopus laevis), rainbow trout (Oncorhynchus mykiss), japanese medaka (Oryzias latipes), and zebrafish (Danio rerio). The ECOTOX2-FACTORIAL format uses HepG2, a human liver cell line, with measurements taken at 24 hours after chemical dosing in a 24-well plate. ATG_hPPARa_EcoTox2 is one of 29 assay components calculated in the ATG_EcoTox2 assay. It is designed to make measurements of mRNA induction, a form of inducible reporter, as detected with fluorescence intensity signals by Reverse transcription polymerase chain reaction (RT-PCR) and Capillary electrophoresis technology.The assay endpoint ATG_hPPARa_EcoTox2 was analyzed in the positive analysis fitting direction relative to DMSO as the negative control and baseline of activity. Using a type of inducible reporter, measures of mRNA for gain-of-signal activity can be used to understand the reporter gene at the transcription factor-level as they relate to the gene PPARa. Furthermore, this assay endpoint can be referred to as a primary readout, because this assay has produced multiple assay endpoints where this one serves a reporter gene function. To generalize the intended target to other relatable targets, this assay endpoint is annotated to the nuclear receptor intended target family, where the subfamily is non-steroidal.
# Human liver HepG2 cells are transiently transfected with multiple reporter transcription units (MRTUs) in 6-well plates using FuGene 6 reagent (Roche; 3 ml FuGene/1 mg DNA). The MRTU constructs are regulated by a cis-regulating element (promoter). Each RTU expresses a GAL4-UAS that regulates the transcription of a nearby target reporter gene sequence. A major difference between the CIS and TRANS system is that in CIS activities of endogenous TFs are measured, whereas the TRANS assay evaluates changes in activities of exogenous, chimeric NR-Gal4 proteins. […] At the end of 24 hour incubation, total RNA was isolated using TriZol reagent (Invitrogen). The isolated RNA is then reverse-transcribed using oligo(dT) primer and Mo-MLV reverse transcriptase (Invitrogen) with DNAse I (Ambion) treatment for 30 min. The one-tenth of the produced cDNA was amplified by PCR using Taq DNA polymerase (Invitrogen) and two reporter sequence-specific primers. The PCR products were fluorescently labeled by primer extension with 6-arboxyfluorescein (6-FAM) 5'-labeled reporter sequence-specific primer (2 min at 95 C, 20 s at 68 C and 10 min at 72 C) and these products were digested with 5U of HpaI (New England Biolabs) for 2h at 37 C. The fragments were purified using Qiaquick PCR columns (Qiagen), analyzed on an ABI 3130xL genetic analyzer (Applied Biosystems) with peak positions identified by using a set of X-rhodamine (ROX)-labeled MapMarker1000 molecular weight standards (BioVentures). The raw capillary electrophoresis data was processed using Attagraph software (Attagene).
# human Peroxisome Proliferator-activated Receptor alpha (PPARa), PPARA (gene 5465), sequence (Q07869 whole entry, looked up): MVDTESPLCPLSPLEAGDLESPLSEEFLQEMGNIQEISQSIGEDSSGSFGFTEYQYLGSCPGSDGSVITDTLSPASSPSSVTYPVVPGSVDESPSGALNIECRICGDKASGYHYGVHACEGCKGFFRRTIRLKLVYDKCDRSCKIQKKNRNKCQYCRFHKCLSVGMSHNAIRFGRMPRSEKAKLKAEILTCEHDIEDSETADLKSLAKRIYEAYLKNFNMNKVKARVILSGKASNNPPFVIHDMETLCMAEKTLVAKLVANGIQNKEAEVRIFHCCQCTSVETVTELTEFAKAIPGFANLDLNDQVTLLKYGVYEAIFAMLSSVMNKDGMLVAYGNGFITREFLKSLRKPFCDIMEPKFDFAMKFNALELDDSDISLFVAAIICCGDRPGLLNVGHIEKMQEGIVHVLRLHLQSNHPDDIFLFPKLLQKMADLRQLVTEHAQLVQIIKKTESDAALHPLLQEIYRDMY
Structure (SMILES),outcome,AC50
C[C@@H]1C[C@H]2[C@@H]3CCC4=CC(=O)C=C[C@]4(C)[C@@]3(F)[C@@H](O)C[C@]2(C)[C@@]1(O)C(=O)COP(=O)(O)O,inactive,–
CC(C)(Oc1ccc(C2CC2(Cl)Cl)cc1)C(=O)O (stereo not given),–,0.984 µM (active)
CC(C)(Oc1ccc(Cl)cc1)C(=O)O,–,17.1 µM (active)
C[C@]12C=CC(=O)C=C1CC[C@@H]1[C@@H]2C(=O)C[C@@]2(C)[C@H]1CC[C@]2(O)C(=O)CO,inactive,–
CC(c1cc2ccccc2s1)N(O)C(N)=O (stereo not given),inactive,–
